Values joined by “and” are separate entries in the source; they are usually repeats but may differ in a detail not shown here. Equal entries are not always repeated. A number with no mark means an inactive call. Active and inactive are the calls of the source. Cut-off read from the data, not from the text of the source: active = remaining activity below about 50%; inactive = the rest.
Molecular target: Phospholipase D1 (Homo sapiens) (UniProt Q13393)
Test: cellular phospholipase D1 activity inhibition – Calu-1 cells, single concentration (AID 602144);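 note: tested at 200 nM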
Conditions: cellular PLD1 activity, active compounds read low

Phospholipase D1 (Homo sapiens), sequence (Q13393 whole entry, looked up): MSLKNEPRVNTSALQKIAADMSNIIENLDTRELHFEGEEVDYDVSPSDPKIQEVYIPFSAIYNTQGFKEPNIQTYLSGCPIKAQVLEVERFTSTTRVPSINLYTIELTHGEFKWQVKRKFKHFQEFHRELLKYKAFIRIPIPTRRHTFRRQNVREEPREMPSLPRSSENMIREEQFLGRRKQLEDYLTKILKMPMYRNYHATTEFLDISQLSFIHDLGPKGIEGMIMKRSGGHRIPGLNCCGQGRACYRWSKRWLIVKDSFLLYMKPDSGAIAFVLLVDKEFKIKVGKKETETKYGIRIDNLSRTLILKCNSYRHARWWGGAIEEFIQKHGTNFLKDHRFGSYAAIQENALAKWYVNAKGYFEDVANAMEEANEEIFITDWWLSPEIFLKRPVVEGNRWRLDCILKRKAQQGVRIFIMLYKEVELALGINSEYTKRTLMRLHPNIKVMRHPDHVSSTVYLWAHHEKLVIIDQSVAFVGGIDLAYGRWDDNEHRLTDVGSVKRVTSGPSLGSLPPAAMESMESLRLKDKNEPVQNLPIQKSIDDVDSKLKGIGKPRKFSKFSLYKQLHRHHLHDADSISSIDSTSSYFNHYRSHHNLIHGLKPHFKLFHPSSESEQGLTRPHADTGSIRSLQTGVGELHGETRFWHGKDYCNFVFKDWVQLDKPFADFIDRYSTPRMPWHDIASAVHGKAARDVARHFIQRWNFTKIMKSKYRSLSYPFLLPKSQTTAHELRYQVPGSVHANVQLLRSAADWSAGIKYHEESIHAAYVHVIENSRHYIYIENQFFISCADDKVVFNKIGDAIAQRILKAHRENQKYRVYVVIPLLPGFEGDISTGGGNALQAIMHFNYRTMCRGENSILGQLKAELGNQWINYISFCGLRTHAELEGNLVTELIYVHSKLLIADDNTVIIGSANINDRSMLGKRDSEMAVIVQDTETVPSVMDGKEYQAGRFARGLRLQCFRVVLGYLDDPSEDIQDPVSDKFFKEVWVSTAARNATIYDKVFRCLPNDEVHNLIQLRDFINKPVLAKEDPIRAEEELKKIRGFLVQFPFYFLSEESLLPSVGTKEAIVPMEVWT
Phospholipase D1 (Homo sapiens), sequence (Q13393 whole entry, looked up): as above

In order of falling remaining activity:
1. O=C(NCCN1CCC2(CC1)C(=O)NCN2c1ccccc1)c1ncc(F)cc1F  125%
2. O=C(NCCN1CCC2(CC1)C(=O)NCN2c1cccc(F)c1)c1ccc(F)nc1  117%
3. O=C(NCCN1CCC2(CC1)C(=O)NCN2c1cccc(F)c1)c1ccc2c(c1)C(=O)OC2=O  102%
4. O=C(c1ccc(F)c(F)c1)N(CCN1CCC2(CC1)C(=O)NCN2c1cccc(F)c1)C(=O)c1ccc(F)c(F)c1  101%
5. O=C(C1CC1c1ccccc1)N1CC(N2CCC3(CC2)C(=O)NCN3c2ccccc2)C1 (stereo not drawn)  94.4%
6. O=C(NCCN1CCC2(CC1)C(=O)NCN2c1ccccc1)c1ccc2c(c1)OCO2  92.4%
7. O=C(Cc1cccs1)NCCN1CCC2(CC1)C(=O)NCN2c1cccc(F)c1  89.8%
8. O=C(NCCN1CCC2(CC1)C(=O)NCN2c1cccc(F)c1)c1cc(C(F)(F)F)ccc1C(F)(F)F  86.3%
9. O=C(NCCN1CCC2(CC1)C(=O)NCN2c1ccccc1)c1ccc2cc(F)ccc2c1  73.9%
10. Cc1cccc(C(=O)N[C@@H](C)CN2CCC3(CC2)C(=O)NCN3c2ccccc2)c1  70%
11. O=C(NCCN1CCC2(CC1)C(=O)NCN2c1ccccc1)c1cc2cccnc2s1  51.1%

With `CC(C)[C@@H](CN1CCC2(CC1)C(=O)NCN2c1ccccc1)NC(=O)c1ccc2ccccc2c1` the remaining activity was 20.7% (active).
In the case of `O=C(c1ccc(F)c(F)c1)N1CCCC1CN1CCC(n2c(=O)[nH]c3ccccc32)CC1` (stereo not drawn), the remaining activity is reported as 85.3% and 91.1%.

From PubChem BioAssay AID602144 (Vanderbilt Specialized Chemistry Center, 2011)
